Data: PubChem BioAssay AID1159580 (chemical genetic matrix, 2015)
“And” between values parts separate entries of the source, which are not always exact repeats. Equal values may be shown once. Among all 5,500 compounds or so, about 2,000 (36%) were called active. About 18% were inconclusive and are not listed. Cut-off read from the data, not from the text of the source: active = normalized growth mostly below about 0.91 (no sharp cut-off); inconclusive = no clear call, values can overlap the other calls; inactive = mostly above about 0.92. This is one part of the list.

Test: chemical genetic growth profiling, strain panel (AID 1159580);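 note: tested at 20 µM; growth read once vehicle control cultures reached saturation at 30 °C; 1 = growth at the plate median or of vehicle wells; lower values mean less growth of the strain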
Conditions: S. cerevisiae deletion strains, growth OD

Measured: normalized growth

NCCCNCCSP(=O)(O)O
inactive: locus YAL013W, strain DEP1, active compounds read low 0.988 and 1.01 | locus YAL021C, strain ccr4, active compounds read low 0.985 | locus YAL026C, strain drs2, active compounds read low 0.976 | locus YAL030W, strain snc1, active compounds read low 0.968 | locus YAL040C, strain CLN3, active compounds read low 1 | locus YBL061C, strain skt5, active compounds read low 0.97 | locus YBR009C, strain hhf1, active compounds read low 0.988 | locus YBR021W, strain FUR4, active compounds read low 0.967 | locus YBR023C, strain chs3, active compounds read low 0.976 | locus YBR171W, strain sec66, active compounds read low 0.96 | locus YBR229C, strain ROT2, active compounds read low 1 | locus YBR231C, strain swc5, active compounds read low 0.975 | locus YBR279W, strain paf1, active compounds read low 0.995 | locus YCL011C, strain gbp2, active compounds read low 0.957 | locus YCL016C, strain dcc1, active compounds read low 0.982 | locus YCL029C, strain bik1, active compounds read low 0.988 | locus YCL061C, strain MRC1, active compounds read low 0.983 | locus YCL069W, strain vba3, active compounds read low 0.994 | locus YCR088W, strain abp1, active compounds read low 0.982 | locus YDL005C, strain med2, active compounds read low 0.969 | locus YDL035C, strain GPR1, active compounds read low 0.994 | locus YDL040C, strain nat1, active compounds read low 0.987 | locus YDL074C, strain BRE1, active compounds read low 0.993 | locus YDL101C, strain DUN1, active compounds read low 0.984 | locus YDL134C, strain PPH21, active compounds read low 0.994 | locus YDL185W, strain tfp1, active compounds read low 0.944 | locus YDL192W, strain arf1, active compounds read low 0.986 | locus YDR001C, strain nth1, active compounds read low 0.977 | locus YDR069C, strain doa4, active compounds read low 0.968 | locus YDR101C, strain arx1, active compounds read low 1 | locus YDR137W, strain rgp1, active compounds read low 0.968 | locus YDR150W, strain NUM1, active compounds read low 0.949 | locus YDR159W, strain sac3, active compounds read low 0.98 | locus YDR162C, strain NBP2, active compounds read low 0.992 | locus YDR195W, strain ref2 0.989 | locus YDR297W, strain sur2, active compounds read low 0.983 | locus YDR318W, strain mcm21, active compounds read low 0.986 | locus YDR334W, strain swr1, active compounds read low 0.933 | locus YDR335W, strain msn5, active compounds read low 0.981 | locus YDR388W, active compounds read low 1 | locus YDR392W, strain spt3, active compounds read low 0.927 | locus YDR502C, strain sam2, active compounds read low 0.993 | locus YEL003W, strain gim4, active compounds read low 0.988 | locus YEL037C, strain rad23, active compounds read low 0.981 | locus YEL061C, strain CIN8 (second series), active compounds read low 0.972 | locus YEL061C, strain CIN8, active compounds read low 0.998 | locus YER002W, strain NOP16, active compounds read low 0.997 | locus YER015W, strain faa2, active compounds read low 0.973 | locus YER016W, strain bim1, active compounds read low 0.991 | locus YER110C, active compounds read low 0.989 | locus YER111C, strain swi4, active compounds read low 0.988 | locus YER155C, strain BEM2 (second series), active compounds read low 0.983 | locus YER155C, strain BEM2, active compounds read low 0.942 | locus YER167W, strain BCK2, active compounds read low 0.991 | locus YFR010W, strain ubp6, active compounds read low 0.957 | locus YGL078C, strain dbp3, active compounds read low 0.987 | locus YGL086W, strain mad1, active compounds read low 0.978 | locus YGL167C, strain pmr1, active compounds read low 0.976 | locus YGL173C, strain kem1, active compounds read low 0.944 | locus YGL227W, strain vid30, active compounds read low 0.974 | locus YGL240W, strain doc1, active compounds read low 0.984 | locus YGL248W, strain PDE1, active compounds read low 1 | locus YGL253W, strain hxk2, active compounds read low 0.989 | locus YGR078C, strain PAC10, active compounds read low 0.984 | locus YGR135W, strain pre9, active compounds read low 0.984 | locus YGR229C, strain SMI1, active compounds read low 0.964 | locus YGR252W, strain gcn5, active compounds read low 0.978 | locus YHR013C, strain ard1, active compounds read low 0.981 | locus YHR027C, strain rpn1, active compounds read low 0.959 | locus YHR030C, strain SLT2, active compounds read low 0.993 | locus YHR079C, strain IRE1 (second series), active compounds read low 0.991 | locus YHR094C, strain hxt1, active compounds read low 0.979 | locus YHR129C, strain ARP1, active compounds read low 0.999 | locus YHR142W, strain chs7, active compounds read low 0.936 | locus YHR200W, strain rpn10, active compounds read low 0.983 | locus YIL066C, strain RNR3, active compounds read low 0.995 | locus YIL073C, strain SPO22, active compounds read low 0.941 | locus YIL125W, strain kgd1, active compounds read low 1 | locus YIR030C, strain dcg1, active compounds read low 0.998 | locus YJL092W, strain hpr5, active compounds read low 0.979 | locus YJL095W, strain BCK1 (second series), active compounds read low 0.983 | locus YJL095W, strain BCK1, active compounds read low 1.02 | locus YJL115W, strain asf1, active compounds read low 0.955 | locus YJL129C, strain trk1, active compounds read low 1 | locus YJL134W, strain LCB3, active compounds read low 0.989 | locus YJL154C, strain vps35, active compounds read low 0.972 | locus YJL164C, strain tpk1, active compounds read low 0.992 | locus YJL166W, strain qcr8, active compounds read low 0.956 | locus YJL168C, strain set2, active compounds read low 1 | locus YJL187C, strain SWE1 (second series), active compounds read low 0.99 | locus YJL187C, strain SWE1, active compounds read low 0.982 | locus YJR043C, strain POL32, active compounds read low 0.994
